# Compound activity: PubChem BioAssay, several laboratories
# Only some compounds are listed: those with a hit (about 27% of all), similar ones and a draw of the others.
# CYP2C19 inh = blocks human cytochrome P450 2C19; actives 21% (n = 96,000); P33261; inhibition, % at 5 µM; CYP2C19 Supersomes, luciferin-H EGE luminescence, 30 min; AID 778;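 active = CYP2C19 inhibition above a set limit at 5 µM in the primary screen, cut at about 50% in these data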;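 also: plate controls were negative control wells for no effect and 2.5 mM tranylcypromine positive control for full effect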
# Cav32 inh = blocks human Cav3.2 T-type calcium channel; Cav3.2-expressing cells, Fluo-4 calcium fluorescence FDSS; hits give low values; B-score at 10 µM; actives 4% (n = 100,000); AID 449739;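 active = single-dose well whose peak fluorescence ratio is a statistical outlier from its plate by either plate-standardised score or position-corrected B-score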
# CYP2C19 act = cytochrome P450 2C19 (human) activation. P33261. recombinant CYP2C19, luciferin-H EGE luminescence; hits give high values; 0 = fully inhibited enzyme, 1 = untreated enzyme. activation factor at 5 µM. 96,000 tested, under 10 active;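 active = activation factor of at least 2 at 5 µM in the primary screen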;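 also: 0 = wells with 2.5 mM tranylcypromine and 1 = vehicle-only wells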
# CYP2C9 inhib = blocks human cytochrome P450 2C9; P11712; CYP2C9 Supersomes, luciferin-H conversion, luminescence; inhibition, % at 5 µM; actives 20% (n = 96,000); AID 777;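 active = blocking of liver enzyme CYP2C9 beyond about 50% at 5 µM, limit read from the data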
# Target sequence (P11712 whole entry, looked up): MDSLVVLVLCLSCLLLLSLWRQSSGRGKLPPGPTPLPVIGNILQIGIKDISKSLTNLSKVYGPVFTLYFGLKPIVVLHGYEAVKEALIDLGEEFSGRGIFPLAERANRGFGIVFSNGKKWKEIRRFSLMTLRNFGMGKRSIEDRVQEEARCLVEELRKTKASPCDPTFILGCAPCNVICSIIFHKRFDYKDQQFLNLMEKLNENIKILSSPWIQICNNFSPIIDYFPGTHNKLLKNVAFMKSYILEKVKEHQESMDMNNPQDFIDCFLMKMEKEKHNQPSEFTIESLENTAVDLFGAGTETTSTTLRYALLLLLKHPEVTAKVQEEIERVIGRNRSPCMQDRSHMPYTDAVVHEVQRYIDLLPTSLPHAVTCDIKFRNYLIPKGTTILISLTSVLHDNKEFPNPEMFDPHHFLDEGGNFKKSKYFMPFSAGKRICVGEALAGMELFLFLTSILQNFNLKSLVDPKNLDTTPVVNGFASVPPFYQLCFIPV
# CYP2C9 activ = CYP2C9 (human) activation; P11712; recombinant CYP2C9, luciferin-H conversion, luminescence; hits give high values; factor 1 = untreated enzyme, 0 = blocked; activation factor at 5 µM; actives 1.4% (n = 96,000); AID 1024;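 active = activation factor of 2 or more for CYP2C9 at a 5 µM dose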;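 also: 0 = sulfaphenazole-blocked wells and 1 = vehicle-only wells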
# Starred values were filed as active, the others as inactive; nt = no result given.
SMILES,CYP2C19 inh,Cav32 inh,CYP2C19 act,CYP2C9 inhib,CYP2C9 activ
Cc1ccc2nsnc2c1S(=O)(=O)N1CCN(C(=O)C2CCCO2)CC1 (stereo not given),1.4,0.378,1,14.7,0.9
Cc1ccnc(SCC(=O)N2CCN(c3cccc(Cl)c3)CC2)n1,99.0*,0.849,0,30.3,0.7
COc1ccc(-c2nnc(SCC(=O)N3CCc4ccccc4C3)o2)cc1,78.1*,-1.11,0.2,13.2,0.9
CCn1c(SCC(=O)OC2CCCCC2)nnc1-c1ccncc1,88.2*,0.72,0.1,41.3,0.6
COc1ccc(C2N=C(c3ccccc3)C(C)(C)N2O)cc1OC (stereo not given),31.6,-0.462,0.7,2.3,1
COc1cc(C)c(C(C)C)cc1S(=O)(=O)NCCCn1ccnc1,99.9*,0.131,0,99.0*,0
CC(NC(=O)Nc1ccc(F)cc1F)c1ccncc1 (stereo not given),79.6*,nt,0.2,43.1,0.6
COC(=O)c1cc(OC)c(OC)cc1NC(=O)Nc1ccccc1OC,-13.5,-0.31,1.1,-30.3,1.3
CCOC(=O)C1=C(C)C(c2ccccc2O)NC(=O)N1 (stereo not given),23.3,0.0408,0.8,25.7,0.7
COc1ccc(CN(CC2CCCO2)S(=O)(=O)c2ccc(C(=O)O)cc2)cc1OC (stereo not given),-12.9,1.02,1.1,-11.6,1.1
Cc1ccccc1N=C(NOCc1ccc(Cl)cc1Cl)c1nonc1N,43.8,-2.43,0.6,70.5*,0.3
COc1ccc(CCC(=O)N2c3ccccc3CC2C)cc1 (stereo not given),96.3*,-1.08,0,56.8*,0.4
COc1ccc(-c2nc3c(n2O)CCCC3=O)cc1OC,-5.2,0.403,1.1,-6.9,1.1
Cc1nc2nc(-c3ccc(Cl)cc3)cn2nc1C,55.6*,nt,0.4,1.8,1
CC(C)C(=O)Nc1cccc(C(=O)Nc2nccs2)c1,20.2,0.951,0.8,86.0*,0.1
Cc1cc(N2CCN(C(=O)OC(C)(C)C)CC2)n2ncnc2n1,-5.8,0.192,1.1,-10.8,1.1
COc1cc(N2CCOCC2)ncn1,-18.6,-0.0467,1.2,-22.0,1.2
COc1ccccc1NC(=O)C1C2CCCCC21 (stereo not given),42.8,nt,0.6,-263.5,3.6*
CCOC(=O)c1ccccc1NC(=O)COC(=O)c1ccc(C)c(S(=O)(=O)N2CCOCC2)c1,19.1,1.01,0.8,61.2*,0.4
c1ccc2c(c1)nc1n2CCS1,62.5*,0.0156,0.4,-19.4,1.2
O=c1c2nnn(-c3ccccc3)c2ncn1C/C=C/c1ccccc1,nt,-0.312,nt,nt,nt
Cc1noc(C)c1C(=O)N1CCN(Cc2ccc3c(c2)OCO3)CC1,3.2,-1.62,1,-6.0,1.1
COc1ccc(NC(=O)C2CCCN(c3c4c(nc5ncnn35)CCC4)C2)cc1OC (stereo not given),13.0,3.32*,0.9,38.5,0.6
COc1cccc(-c2nn(C)c3sc(C(=O)Nc4ccc5c(c4)OCCO5)cc23)c1,14.5,-1.89,0.9,48.8,0.5
Cc1cc(NC(=O)CSc2cn(CCNC(=O)c3ccc(Cl)cc3)c3ccccc23)no1,34.2,-6.13*,0.7,46.0,0.5
SMILES,CYP2C19 inh,Cav32 inh,CYP2C19 act,CYP2C9 inhib,CYP2C9 activ
CCC(=O)N1CCc2cc(Br)cc(S(=O)(=O)N3CCCCCC3)c21,nt,-0.87,nt,nt,nt
COC(=O)c1ccc(NC(=O)C2CC(=O)N(c3ccc(C)cc3)C2)cc1 (stereo not given),nt,0.903,nt,nt,nt
CC(C)(C)C(=O)NC(NC(=S)Nc1sc2c(c1C#N)CCCC2)C(Cl)(Cl)Cl (stereo not given),-11.9,-1.52,1.1,29.2,0.7
COc1cccc(OC)c1/C(O)=C(\C#N)c1nc2ccccc2[nH]1,58.5*,-0.322,0.4,23.9,0.8
Cn1c(CCNC(=O)c2ccccc2)nc2cc(NC(=O)C3CCCCC3)ccc21,10.2,1.67,0.9,20.3,0.8
Cc1cnc(-c2nnc(N(C)C(=O)C3CCOC3)s2)cn1 (stereo not given),-13.9,0.0091,1.1,-21.3,1.2
Cc1ccc(N2CC(C(=O)Nc3cc(C)ccc3F)CC2=O)cc1 (stereo not given),75.0*,-0.951,0.3,90.4*,0.1
Cc1ccc(NC(=O)CCn2nc(C)cc2C)cc1,74.3*,1.51,0.3,-13.9,1.1
COc1cccc(CN2CCN(c3cccc(C(F)(F)F)c3)CC2)c1OC,nt,-1.01,nt,nt,nt
CC(C)CCNC(=O)c1c(CSc2ccccc2)noc1C(=O)NCc1ccccc1,nt,0.0918,nt,nt,nt
O=C(c1cn(-c2ccccc2)nc1-c1cccs1)N(CCO)Cc1ccccc1,75.1*,-1.05,0.2,68.8*,0.3
CCS(=O)(=O)N1CCC(C(=O)NCCCN2CCCC2)CC1,-20.5,0.523,1.2,-18.8,1.2
